Sampled rows, rich in hits. Any-hit rate of the full collection: about 11%.
HPGD inh – blocks human HPGD enzyme activity | actives 4.3% (n = 150,000) | AID 894 | P15428 | Potency, µM, for the others: top-dose activity change, negative = inhibition, actives largely listed as inhibitors | purified HPGD, NADH fluorescence kinetic, PGE2 substrate; note: potency is the fitted concentration of half-maximal effect
Target sequence (P15428 whole entry, looked up): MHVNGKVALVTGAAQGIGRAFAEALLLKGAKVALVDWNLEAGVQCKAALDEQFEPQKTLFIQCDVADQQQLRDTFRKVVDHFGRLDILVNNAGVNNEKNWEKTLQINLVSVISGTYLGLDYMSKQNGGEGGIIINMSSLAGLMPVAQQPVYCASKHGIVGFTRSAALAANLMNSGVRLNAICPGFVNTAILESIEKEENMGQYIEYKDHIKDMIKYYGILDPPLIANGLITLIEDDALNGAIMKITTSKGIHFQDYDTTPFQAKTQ
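NADH formation kinetics: reaction with 30 uM PGE2 and 1 mM NAD+ (final), 20 nM enzyme, Tris-HCl pH 8 with Tween 20, after 15 min compound preincubation at room temperature. Fluorescence change, last versus first of five reads.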
ALDH1A1 block – ALDH1A1 (human) enzyme inhibition; P00352; Purified ALDH1A1, NADH fluorescence, propionaldehyde substrate; Potency, µM (series often up to 75.3 µM), inactives show at the top dose activity, negative = inhibition, actives largely listed as inhibitors; actives 7.3% (n = 220,000);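 note: potency is the fitted concentration of half-maximal effect; plate controls were no enzyme wells and a reference inhibitor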
PNC assembly inh – perinucleolar compartment assembly inhibition; PC3M PTB-GFP, PNC prevalence imaging, 16 h; active compounds read low; activity change (PNC), negative = inhibition, % at 10 µM; actives 3.1% (n = 140,000); AID 2417;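 active = readout at or below -70, meaning at least 70% loss of cells showing the perinucleolar compartment, a nuclear body marking cancer cells; inconclusive = readout between -30 and a set limit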;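 note: plate controls were DMSO wells for no effect and camptothecin positive control wells for full effect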
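PC3M cells stably expressing PTB-GFP, 750–1000 cells/well, treated 16 h at 37 °C with compound (23 nl of library stock), in duplicate. After paraformaldehyde fixation and Hoechst stain, imaged at 20x; PNC prevalence scored by image analysis.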
JMJD2E inh – JMJD2E (human) inhibition. B2RXH2. JMJD2E catalytic domain, FDH-coupled NADH fluorescence (FDH is formaldehyde dehydrogenase). Potency, µM (titrated, usually from 57.1 µM), for the others: top-dose activity change, negative = inhibition, actives largely listed as inhibitors. actives 1.6% (n = 230,000);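 note: potency is the fitted concentration of half-maximal effect; 0% = wells with enzyme and -100% = buffer wells without enzyme; nearly all actives have a fitted effect of over 50% in size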
Starred values were filed as active, the others as inactive; [ ] = dose if it differs, or a comment. Unless noted, calls come from the whole dose curve; as a rule, active = well fitted inhibition curve with a large enough effect (not every such curve was filed as active); inconclusive = small, poorly fitted or top-dose-only effect, or another doubt; inactive = no such curve, though single readings can be large or run the other way. Unless noted, % is set by controls: 0 for no effect and ±100 for the full control effect.

How did Cc1ccc(C(=O)NC(=S)NCC(=O)c2ccccc2)cc1 do in these assays?
HPGD inh: -12%; ALDH1A1 block: inconclusive; PNC assembly inh: -29; JMJD2E inh: 5%

How did CCCCOCCOCCSC#N do in these assays?
HPGD inh: -7%; ALDH1A1 block: -4%

Results for c1ccc2c(c1)CCCC2C1=NCCN1 (centres undefined) ?
HPGD inh: -2%; ALDH1A1 block: -1%; PNC assembly inh: 18; JMJD2E inh: -4%

How did C=CCn1c(Cc2cccs2)nnc1SCC(=O)Nc1cccc(OC)c1 do in these assays?
HPGD inh: -4%; ALDH1A1 block: -2%; PNC assembly inh: -5; JMJD2E inh: 2%

Results for CC(O)CNCCOc1ccccc1-c1ccccc1 (centres undefined) ?
ALDH1A1 block: 11µM*; JMJD2E inh: 8%

What do the screens show for `CCCS(=O)(=O)c1nc(S(=O)(=O)c2ccc(C)cc2)c(NCCN2CCOCC2)s1`?
HPGD inh: -5%; ALDH1A1 block: 14µM*; PNC assembly inh: -107*; JMJD2E inh: 4%

What do the screens show for `CCOC(=O)N/N=C/c1cn(Cc2ccc(Cl)cc2)c2ccccc12`?
HPGD inh: -5%; ALDH1A1 block: 2%; PNC assembly inh: -105*; JMJD2E inh: 15%

Results for Cc1c(Cl)cccc1N=Cc1ccc([N+](=O)[O-])s1 ?
HPGD inh: -7%; ALDH1A1 block: inconclusive; PNC assembly inh: inconclusive; JMJD2E inh: 22µM*

How did Cc1cccc2sc(NC(=O)c3ccc(NS(=O)(=O)c4cccs4)cc3)nc12 do in these assays?
HPGD inh: inconclusive; ALDH1A1 block: inconclusive; PNC assembly inh: -84*; JMJD2E inh: inconclusive

What do the screens show for `CC(C)(C)C1CCc2c(sc(NC(=O)C3CC=CCC3C(=O)O)c2C#N)C1` (centres undefined)?
HPGD inh: 16µM*; ALDH1A1 block: 7.1µM*; PNC assembly inh: inconclusive; JMJD2E inh: 11%

What do the screens show for `Cc1nonc1C(=O)N/N=C/c1ccc(O)c(O)c1`?
HPGD inh: 32µM*; ALDH1A1 block: -9%; PNC assembly inh: -16; JMJD2E inh: -1%

What do the screens show for `Cc1c(C)[n+](=O)c(-c2ccco2)c(C)n1[O-]`?
HPGD inh: -15%; ALDH1A1 block: 25µM*; PNC assembly inh: 34; JMJD2E inh: -16%

What do the screens show for `Cc1ccc(NC2c3ccccc3C(=O)N2CCN2CCOCC2)cc1` (centres undefined)?
HPGD inh: -6%; ALDH1A1 block: 1µM*; PNC assembly inh: inconclusive; JMJD2E inh: -15%

Results for c1ccc(C[n+]2cccc3c4ccccc4ccc32)cc1 ?
HPGD inh: inconclusive; ALDH1A1 block: inconclusive; PNC assembly inh: 30; JMJD2E inh: inconclusive

Results for CCOc1cc(CNc2ccc3c(c2)OCCO3)cc(Br)c1OC ?
HPGD inh: -1%; ALDH1A1 block: 3%; PNC assembly inh: inconclusive; JMJD2E inh: -2%

Results for Cc1cc(C)cc(NC(=O)CCNS(=O)(=O)c2ccc3c(c2)oc(=O)n3C)c1 ?
HPGD inh: -6%; ALDH1A1 block: 2%; PNC assembly inh: -100*; JMJD2E inh: 6%

How did CCCCCCCCCCCCC[N+](C)(C)Cc1ccccc1 do in these assays?
HPGD inh: -8%; ALDH1A1 block: -13%; JMJD2E inh: -4%

How did CC[C@@H](c1ccccc1)n1c(=O)n2n(c1=O)[C@H]1[C@H](O)[C@H]3O[C@@H]3/C(=N/OCc3ccccc3)[C@@H]1CC2 do in these assays?
ALDH1A1 block: 1%[13.5 µM]

How did N#CCCN1CCN(C(=S)c2ccc(-c3ccc(Cl)c(Cl)c3)o2)CC1 do in these assays?
HPGD inh: inconclusive; ALDH1A1 block: inconclusive; PNC assembly inh: 4; JMJD2E inh: -1%

How did CCOC(=O)C1=NN(C(=O)COc2ccccc2)C(O)(c2ccc(Cl)cc2)C1 (centres undefined) do in these assays?
ALDH1A1 block: -1%; JMJD2E inh: -5%

How did c1ccc(N2CCOCCOCCOCCOCC2)cc1 do in these assays?
JMJD2E inh: 5%

How did COc1cc(SC)ccc1C(=O)Nc1ccccn1 do in these assays?
JMJD2E inh: -4%

How did O=C(Nc1nc(-c2ccccc2)cs1)c1ccc2c(=O)n3c(nc2c1)CCCCC3 do in these assays?
ALDH1A1 block: 28µM*; PNC assembly inh: -3; JMJD2E inh: inconclusive

How did COC(=O)[C@@]1(C)C=C[C@@H](Cc2ccccc2)N1C do in these assays?
HPGD inh: -9%; ALDH1A1 block: inconclusive; JMJD2E inh: inconclusive

What do the screens show for `CN(O)/C=C/C(=O)c1ccc(Br)cc1`?
ALDH1A1 block: 13µM*; JMJD2E inh: 0%

How did COc1ccc(/C=N/n2c(-c3cccs3)n[nH]c2=S)cc1 do in these assays?
HPGD inh: 4µM*; ALDH1A1 block: -9%; PNC assembly inh: 23; JMJD2E inh: -26%

Screening data: PubChem, National Center for Advancing Translational Sciences (NCATS)
